The values that follow come from the supplement of paper PMC11865577.

Structures can show the parent of a compound that is named as a salt.

One assay relates to SARS-CoV-2 low-rank motif (SARS-low). Description: normalised indicator fluorescence (fraction of RNA + indicator signal without compound); higher = less displacement of indicator (weaker competition). The following applies: compound concentration: 5 uM; 30 min; indicator: TO-PRO-1 0.1 uM; RNA concentration: 0.1 uM. The method in brief:
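Compounds, each at about 5 uM final from 0.25 μL of 1 mM DMSO stock, were tested in 96-well plates for displacement of TO-PRO-1 or TO-PRO-3 from RNA in 20 mM phosphate pH 7.0, 20 mM NaCl, 80 mM KCl. Fluorescence was recorded after 30 min on an Infinite 200 PRO (excitation 485 or 620 nm). Reported values are averages of two independent experiments, calculated as indicator fluorescence minus the buffer-plus-indicator blank, divided by the RNA-plus-indicator signal without compound.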
In the case of `NC(=O)N/N=C/c1ccc([N+](=O)[O-])o1` [Furacilin], the normalised indicator fluorescence came out at 1.11.
Still for that read-out and setting: next, `Oc1cc(O)c2c(c1)O[C@H](c1ccc(O)c(O)c1)[C@@H](O)C2` [(+)-Catechin Hydrate]: 0.966.
Same read-out and setting: with `CCNC(=O)c1[nH]nc(-c2cc(Cl)c(O)cc2O)c1-c1ccc(OC)cc1` the figure was 1.25; with `O=C1c2c(O)cc(O)cc2OC(c2ccc(O)c(O)c2)C1O` (stereo not given) [Taxifolin], 1.25; with `CN(C)C[C@@H]1CCn2cc(c3ccccc32)C2=C(C(=O)NC2=O)c2cn(c3ccccc23)CCO1` [Ruboxistaurin hydrochloride], 1.14.
The same measure, in the same setting: next, `Oc1ccc(-c2nc(-c3ccc(F)cc3)c(-c3ccncc3)[nH]2)cc1`: 1.2.
`O=C(COc1ccc(Cl)cc1)NC1CCC(NC(=O)COc2ccc(Cl)cc2)CC1` (stereo not given): the normalised indicator fluorescence amounted to 1.05.
Same read-out and setting: next, `COC1=CC(=O)c2ccccc2C1=O` [2-Methoxynaphthoquinone]: 1.19.
On the same count and under the same terms, with `CC1=NN(c2ccccc2)C(=O)C1` [Edaravone] the figure was 1.13.
For the molecule `O=C(O)/C=C/c1ccc(Cn2ccnc2)cc1` [Ozagrel], the normalised indicator fluorescence was 1.09.
The same measure, in the same setting: next, `NC(=O)c1ccc(N(C(N)=O)c2c(F)cccc2F)nc1-c1ccc(F)cc1F`: 1.28; `O=c1cc(-c2ccccc2)oc2cc(O)c(O)c(O)c12` [Baicalein]: 0.791.
On to `Nc1c(Br)cc(Br)cc1CN[C@H]1CC[C@H](O)CC1` [Ambroxol], for which the normalised indicator fluorescence is 0.985.
Still for that read-out and setting: with `C[S+]([O-])c1ccc(-c2nc(-c3ccc(F)cc3)c(-c3ccncc3)[nH]2)cc1` (stereo not given) the figure was 1.04; with `N#Cc1c(NC(=O)c2cccc3ccccc23)sc2c1CCCC2`, 1.03; with `O=c1c(O)c(-c2ccccc2)oc2cc(O)cc(O)c12` [Galangin], 1.12.
Same read-out and setting: with `CC(=O)CCCCn1c(=O)c2c(ncn2C)n(C)c1=O` [Pentoxifylline] the figure was 1.23.
For the molecule `COc1ccc(C2CC(=O)c3c(O)cc(OC4OC(COC5OC(C)C(O)C(O)C5O)C(O)C(O)C4O)cc3O2)cc1OC` (stereo not given) [Methyl hesperidin], the normalised indicator fluorescence was determined as 1.08.
As for `COc1ccc([C@@H]2OC[C@H]3[C@@H]2CO[C@@H]3c2ccc(O[C@@H]3O[C@H](CO)[C@@H](O)[C@H](O)[C@H]3O)c(OC)c2)cc1OC` [Forsythin], the normalised indicator fluorescence was found to be 1.1.
Take `O=C(NC(Cc1cc(=O)[nH]c2ccccc12)C(=O)O)c1ccc(Cl)cc1` (stereo not given) [Rebamipide]: the normalised indicator fluorescence worked out at 1.3.
On to `COc1nccnc1NS(=O)(=O)c1ccc(NC(=O)/C=C/c2ccc([N+](=O)[O-])s2)cc1` [Necrosulfonamide], for which the normalised indicator fluorescence was found to be 1.16.
With `CC(=O)O[C@H]1C[C@@]2(C)[C@@H](C[C@@H](O)[C@H]3[C@@]4(C)CC[C@@H](O)[C@@H](C)[C@@H]4CC[C@@]32C)/C1=C(\CCC=C(C)C)C(=O)O` [Sodium fusidate], the normalised indicator fluorescence worked out at 1.11.
Still for that read-out and setting: with `Cc1cccc(CC(=O)N2CCc3c2ccc(-c2cn(C)c4ncnc(N)c24)c3F)n1` the figure was 1.06; with `O=c1ccc2ccc(O)c(O)c2o1` [Daphnetin], 1.04.

The assay is the same for the next values; noted with them: compound concentration: 5 uM; 30 min; indicator: TO-PRO-3 0.5 uM; RNA concentration: 0.5 uM.
Take `CCNC(=O)c1noc(-c2cc(Cl)c(O)cc2O)c1-c1ccc(OC)cc1`: the normalised indicator fluorescence is 1.43.
The same measure, in the same setting: with `COc1ccc(O)cc1` [4-Methoxyphenol] the figure was 1.27; with `COc1ccc(-c2nc(-c3cc(C(F)(F)F)cc(C(F)(F)F)c3)n(Cc3ccc(C(N)=O)cc3)c2-c2ccc(OC)cc2)cc1` [Apoptozole], 1.14; with `O=C(/C=C/C=C/c1ccc2c(c1)OCO2)N1CCCCC1` [Piperine], 1.15.
Take `OC[C@H]1O[C@@H](Oc2ccc(O)cc2)[C@H](O)[C@@H](O)[C@@H]1O` [Arbutin]: the normalised indicator fluorescence turned out to be 1.25.
On the same count and under the same terms, next, `CC(=O)Oc1c(C)c(C)c2c(c1C)CCC(C)(CCC[C@H](C)CCC[C@H](C)CCCC(C)C)O2` (stereo not given in full) [Vitamin E Acetate]: 1.21; `CC(C)(O)[C@@H]1CC[C@](C)([C@H]2[C@@H](O)C[C@@]3(C)[C@@H]4C[C@H](O)[C@H]5C(C)(C)[C@@H](O[C@@H]6OC[C@@H](O)[C@H](O)[C@H]6O[C@@H]6O[C@H](CO)[C@@H](O)[C@H](O)[C@H]6O)CC[C@@]56C[C@@]46CC[C@]23C)O1` [Astragaloside III]: 0.988.
On the same count and under the same terms, with `O=CN1CC/C(=C/c2ccc3c(c2)OCO3)C1=O` the figure was 1.08; with `CCCC(C(=O)OCCN(CC)CC)(c1ccccc1)c1ccccc1` [Proadifen hydrochloride], 1.04; with `C/C1=C/CC[C@H](C)C(=O)C[C@@H](C(C)C)C(=O)C1` [Curdione], 1.1.
On the same count and under the same terms, with `[I-].[K+]` [Potassium iodide] the figure was 1.29; with `C[C@H]1[C@H](C)CC[C@]2(C(=O)O[C@@H]3O[C@H](CO[C@@H]4O[C@H](CO)[C@@H](O[C@@H]5O[C@H](C)[C@H](O)[C@@H](O)[C@H]5O)[C@H](O)[C@H]4O)[C@@H](O)[C@H](O)[C@H]3O)CC[C@]3(C)C(=CC[C@@H]4[C@@]5(C)C[C@@H](O)[C@H](O)[C@@](C)(CO)[C@@H]5CC[C@]43C)[C@H]12` [Asiaticoside], 1.3; with `NC(=O)N/N=C/c1ccc([N+](=O)[O-])o1` [Furacilin], 1.05.
Regarding `Oc1cc(O)c2c(c1)O[C@H](c1ccc(O)c(O)c1)[C@@H](O)C2` [(+)-Catechin Hydrate], the normalised indicator fluorescence turned out to be 1.16.
The same measure, in the same setting: next, `CCNC(=O)c1[nH]nc(-c2cc(Cl)c(O)cc2O)c1-c1ccc(OC)cc1`: 1.22; `O=C1c2c(O)cc(O)cc2OC(c2ccc(O)c(O)c2)C1O` (stereo not given) [Taxifolin]: 1.31; `CN(C)C[C@@H]1CCn2cc(c3ccccc32)C2=C(C(=O)NC2=O)c2cn(c3ccccc23)CCO1` [Ruboxistaurin hydrochloride]: 0.961.
Still for that read-out and setting: with `Oc1ccc(-c2nc(-c3ccc(F)cc3)c(-c3ccncc3)[nH]2)cc1` the figure was 1.23; with `O=C(COc1ccc(Cl)cc1)NC1CCC(NC(=O)COc2ccc(Cl)cc2)CC1` (stereo not given), 0.94; with `COC1=CC(=O)c2ccccc2C1=O` [2-Methoxynaphthoquinone], 1.12.
Same read-out and setting: next, `CC1=NN(c2ccccc2)C(=O)C1` [Edaravone]: 1.32; `O=C(O)/C=C/c1ccc(Cn2ccnc2)cc1` [Ozagrel]: 1.21; `NC(=O)c1ccc(N(C(N)=O)c2c(F)cccc2F)nc1-c1ccc(F)cc1F`: 1.21.
As for `O=c1cc(-c2ccccc2)oc2cc(O)c(O)c(O)c12` [Baicalein], the normalised indicator fluorescence was determined as 0.739.
Same read-out and setting: next, `Nc1c(Br)cc(Br)cc1CN[C@H]1CC[C@H](O)CC1` [Ambroxol]: 0.984.
Take `C[S+]([O-])c1ccc(-c2nc(-c3ccc(F)cc3)c(-c3ccncc3)[nH]2)cc1` (stereo not given): the normalised indicator fluorescence was 0.92.
Still for that read-out and setting: next, `N#Cc1c(NC(=O)c2cccc3ccccc23)sc2c1CCCC2`: 1.1; `O=c1c(O)c(-c2ccccc2)oc2cc(O)cc(O)c12` [Galangin]: 1.28.
Same read-out and setting: next, `CC(=O)CCCCn1c(=O)c2c(ncn2C)n(C)c1=O` [Pentoxifylline]: 1.05.
Still for that read-out and setting: with `COc1ccc(C2CC(=O)c3c(O)cc(OC4OC(COC5OC(C)C(O)C(O)C5O)C(O)C(O)C4O)cc3O2)cc1OC` (stereo not given) [Methyl hesperidin] the figure was 1.37; with `COc1ccc([C@@H]2OC[C@H]3[C@@H]2CO[C@@H]3c2ccc(O[C@@H]3O[C@H](CO)[C@@H](O)[C@H](O)[C@H]3O)c(OC)c2)cc1OC` [Forsythin], 1.16.
As to `O=C(NC(Cc1cc(=O)[nH]c2ccccc12)C(=O)O)c1ccc(Cl)cc1` (stereo not given) [Rebamipide], the normalised indicator fluorescence turned out to be 1.07.
On the same count and under the same terms, next, `COc1nccnc1NS(=O)(=O)c1ccc(NC(=O)/C=C/c2ccc([N+](=O)[O-])s2)cc1` [Necrosulfonamide]: 0.996; `CC(=O)O[C@H]1C[C@@]2(C)[C@@H](C[C@@H](O)[C@H]3[C@@]4(C)CC[C@@H](O)[C@@H](C)[C@@H]4CC[C@@]32C)/C1=C(\CCC=C(C)C)C(=O)O` [Sodium fusidate]: 1.04.
The same measure, in the same setting: next, `Cc1cccc(CC(=O)N2CCc3c2ccc(-c2cn(C)c4ncnc(N)c24)c3F)n1`: 1.05; `O=c1ccc2ccc(O)c(O)c2o1` [Daphnetin]: 0.935.
